These results are taken from PubChem BioAssay AID2221 (Broad Institute, 2009).

Structures are written as SMILES. In all, about 290,000 compounds went through this assay and about 2,200 (0.76%) were called active. Many of the other results were omitted from the sample, so actives are more common in it than they were. Unmarked numbers belong to inactive results. No stated cut-off is given here; in the data, active means inhibition above about 30%; inconclusive means no clear call, values can overlap the other calls; inactive means below that.

The inhibition is the drop in the measured response relative to a control, in per cent.

Sequence of Protein RecA (Mycobacterium tuberculosis (strain ATCC 25618 / H37Rv)) (P9WHJ3 whole entry, looked up): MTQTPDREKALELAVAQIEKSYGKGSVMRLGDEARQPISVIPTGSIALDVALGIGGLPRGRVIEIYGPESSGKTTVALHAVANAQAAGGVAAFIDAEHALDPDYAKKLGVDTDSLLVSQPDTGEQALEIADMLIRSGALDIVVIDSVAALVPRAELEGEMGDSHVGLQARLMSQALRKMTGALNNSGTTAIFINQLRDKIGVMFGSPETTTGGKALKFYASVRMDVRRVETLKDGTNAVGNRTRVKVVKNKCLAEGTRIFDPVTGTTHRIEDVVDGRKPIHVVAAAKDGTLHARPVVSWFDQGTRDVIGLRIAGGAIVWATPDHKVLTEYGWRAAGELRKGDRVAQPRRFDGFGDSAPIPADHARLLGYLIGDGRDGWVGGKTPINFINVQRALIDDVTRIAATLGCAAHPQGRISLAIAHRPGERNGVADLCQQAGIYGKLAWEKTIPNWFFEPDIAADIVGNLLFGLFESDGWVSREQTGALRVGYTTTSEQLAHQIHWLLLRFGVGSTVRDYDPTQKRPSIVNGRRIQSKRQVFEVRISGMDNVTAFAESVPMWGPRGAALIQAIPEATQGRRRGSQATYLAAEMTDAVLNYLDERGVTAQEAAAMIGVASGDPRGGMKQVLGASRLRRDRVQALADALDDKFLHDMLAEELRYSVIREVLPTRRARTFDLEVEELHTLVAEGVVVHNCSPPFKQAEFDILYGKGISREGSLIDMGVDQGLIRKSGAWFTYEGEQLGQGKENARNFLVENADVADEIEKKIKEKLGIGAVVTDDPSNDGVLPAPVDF

The experiment has as its target Protein RecA (Mycobacterium tuberculosis (strain ATCC 25618 / H37Rv)) (UniProt P9WHJ3). Briefly: Mtb RecA intein splicing inhibitors, primary screen, biochemical, fluorescence, HTS (AID 2221).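 Further: 0% = vehicle wells and 100% = reference inhibitor control wells.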 As to conditions: cell-free RecA intein splicing, active compounds read high, concentration not given here.
For the compound `COc1cccc(OCCCN2CCCCCC2)c1`, the inhibition is -1.65%. To `Cc1cccc(NC(=O)NC(=S)NC(=O)c2ccccc2)c1` belongs 1.58%; to `O=C(CCS(=O)(=O)c1ccccc1Cl)Nc1ccc(S(=O)(=O)Nc2ncccn2)cc1`, -0.502%; to `CCN(CC)S(=O)(=O)c1cc([N+](=O)[O-])ccc1NNC(=O)Nc1ccccc1`, 0.713%.

In the case of `CN1c2ccc(C=O)c3c(C=O)ccc(c23)N(C)C1(C)C`, the inhibition is 63.9% (active). For `COc1ccccc1NC(=O)/C=C/C(=O)O`, the inhibition is -1.49%. To `O=C(C1CCN(Cc2ccc(Cl)cc2)CC1)N1CCN(Cc2ccc3c(c2)OCO3)CC1` belongs -0.0543%. As for `CC(=O)C12CC(C)=C(C)CC1CC1C3CCC4=CC(=O)CCC4(C)C3CCC12C` (stereo unspecified), the inhibition was 36% (active). The figure for `CC(=O)O[C@]1(C(C)=O)CC[C@H]2[C@@H]3C=C(C)C4=CC(=O)CC[C@]4(C)[C@H]3CC[C@@]21C` is 11%; for `NC(=O)c1cc(S(=O)(=O)NCCCc2ccco2)cs1` it is -6.35%.

On to `N#Cc1nc(N)nc(N(c2ccccc2)c2ccccc2)n1`, for which the inhibition is 37.4% (active). With `CN1CCc2nc(SC(C(=O)O)c3ccccc3)c(C#N)c(-c3cccs3)c2C1` (stereo unspecified), the inhibition is 34.8% (active).

In the case of `O=C(CN1C(=O)C2C3C=CC(C3)C2C1=O)Nc1nc(-c2ccccn2)cs1` (stereo unspecified), the inhibition is -1.82%. For the compound `CCCOc1ccc(Cl)cc1Nc1nc(NCCO)nc(N2CCCC2)n1`, the inhibition is -0.826%.

As for `CC(=O)c1cccc(NC(=O)C2COc3ccccc3O2)c1` (stereo unspecified), the inhibition is 0.944%. As to `O=C(Cc1ccc2c(c1)CCCC2)Nc1ccccc1Cl`, the inhibition was 5.79%. With `O=C1/C(=C\c2ccc3c(c2)OCO3)N2CCC1CC2`, the inhibition was -0.267%. For the compound `O=[N+]([O-])c1ccc(N2CCN(c3ccc(F)cc3)CC2)cn1`, the inhibition is 0.617%. As for `COC(=O)c1nc(NC(=O)c2ccc(F)cc2)n[nH]1`, the inhibition is 22.9%.

Take `COCCCC1CCN(C(=O)C2CCC(=O)N(C3CCCCCC3)C2)CC1` (stereo unspecified): the inhibition is -0.89%.

On to `Cc1cc(C)nc(SCc2nnc(SCC(=O)OC3CCCCC3)o2)n1`, for which the inhibition is 0.246%. The figure for `COc1ccc(S(=O)(=O)/N=C2\C=C(NS(=O)(=O)c3ccccc3)C(=O)c3ccccc32)cc1` is 36.2% (active). Regarding `CCN1CCC2(CC1)N=C(c1ccc(F)cc1)C(=S)N2C(=O)c1ccc(C)cc1`, the inhibition was 1.27%. Consider `CN(c1ccc(OCC(=O)O)cc1)S(=O)(=O)c1ccc2ccccc2c1`, for which the inhibition was 1.36%.

Regarding `Cc1cccc(OCC(=O)NCCNC(=O)c2cccnc2)c1`, the inhibition is 4.34%.

Consider `Cc1ccc(NC(=O)OCc2cncs2)cc1`, for which the inhibition is -1.45%.
